From PubChem BioAssay (NCATS)
Records with an inconclusive call do not appear. Entries that show only a call come without a potency. Active and inactive are the calls of the source. The call rests on the fitted dose curve; in most records, active means well fitted curve in the direction sought with a large enough effect; inconclusive means small, poorly fitted or top-dose-only effect, or another doubt; inactive means no such curve, though single readings can be large; an effect the other way counts as inactive or inconclusive.

Key:
[1] = molecular target: Metallo-beta-lactamase type 2 (Klebsiella pneumoniae) (UniProt C7C422); assay: qHTS to identify inhibitors of the New Delhi Metallo-beta-lactamase (NDM): assay validation screen against the NCATS LOPAC Collection (AID 1794843);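 further: nitrocefin turnover by NDM-1 measured as 485 nm absorbance at plateau; series mostly up to about 38 µM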
Metallo-beta-lactamase type 2 (Klebsiella pneumoniae), sequence (C7C422 whole entry, looked up): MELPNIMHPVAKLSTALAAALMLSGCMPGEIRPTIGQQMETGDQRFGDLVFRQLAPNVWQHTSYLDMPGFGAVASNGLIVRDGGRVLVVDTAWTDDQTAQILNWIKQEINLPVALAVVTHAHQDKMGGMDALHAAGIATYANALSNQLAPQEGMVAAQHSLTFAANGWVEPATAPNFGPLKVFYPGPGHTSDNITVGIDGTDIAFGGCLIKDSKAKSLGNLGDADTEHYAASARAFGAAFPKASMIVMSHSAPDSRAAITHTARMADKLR
In short: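 Enzyme 2 nM final, 50 mM HEPES pH 7.0, 1 uM ZnSO4, 0.01% Tween20; cpds in DMSO, preincub w/ enzyme; + nitrocefin (50 uM stock); A485 at plateau; no-enzyme column as blank.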

[2] = molecular target: Glutathione peroxidase 1 (Homo sapiens) (UniProt P07203); assay: Primary qHTS Assay for Inhibitors of Recombinant Selenoprotein Glutathione Peroxidase 1 (GPX1) (AID 1845191); further: nearly all actives have a fitted effect of over 65% in size; further: potency means the concentration at half of the fitted maximal effect
Glutathione peroxidase 1 (Homo sapiens), sequence (P07203 whole entry, looked up): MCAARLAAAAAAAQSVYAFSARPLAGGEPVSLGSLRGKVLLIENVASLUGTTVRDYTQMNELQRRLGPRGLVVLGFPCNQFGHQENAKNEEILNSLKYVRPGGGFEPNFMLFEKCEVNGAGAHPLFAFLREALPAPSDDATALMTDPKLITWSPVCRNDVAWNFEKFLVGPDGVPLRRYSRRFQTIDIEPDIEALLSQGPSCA
In short: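 Recombinant GPX1 (10 nM final) was preincubated with compound for 30 min at room temperature, then reacted with 1 mM GSH, 0.5 mM CHP, 0.5 mM NADPH and 100 nM glutathione reductase; NADPH fluorescence (340/450 nm) was read at 0 and 15 min.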

[3] = molecular target: Phospholipid hydroperoxide glutathione peroxidase GPX4 (Homo sapiens) (UniProt P36969); assay: Primary qHTS Assay for Inhibitors of Recombinant Selenoprotein Glutathione Peroxidase 4 (GPX4) (AID 1845192); further: nearly all actives have a fitted effect of over 65% in size
Phospholipid hydroperoxide glutathione peroxidase GPX4 (Homo sapiens), sequence (P36969 whole entry, looked up): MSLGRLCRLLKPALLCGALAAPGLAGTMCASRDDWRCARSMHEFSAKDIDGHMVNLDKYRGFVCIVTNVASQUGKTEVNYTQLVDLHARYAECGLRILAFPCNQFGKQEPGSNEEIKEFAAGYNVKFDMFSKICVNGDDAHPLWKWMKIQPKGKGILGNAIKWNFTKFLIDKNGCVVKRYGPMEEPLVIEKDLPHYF
In short: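 GR-coupled readout: 100 nM GR, 1 mM GSH, 0.5 mM NADPH; NADPH fluorescence (ex 340/em 450 nm) read at t=0 and after 15 min RT. GPX4 200 nM, preincubated 30 min with compound; substrate 0.5 mM CHP.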

[4] = molecular target: Luciferin 4-monooxygenase (Photinus pyralis) (UniProt P08659); assay: Primary firefly luciferase (FLuc) qHTS assay for identification of artifact compounds. (AID 1845220); further: series mostly up to about 54 µM; nearly all actives have a fitted effect of over 60% in size
In short: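 Reaction readout was CCD-imaged luminescence, taken 5 min after adding 10 nM purified firefly enzyme to compound-treated wells holding 10 uM luciferin and ATP in pH 7.6 buffer.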

[5] = Primary fluorescence-based thiol-reactive (MSTI) qHTS assay for identification of artifact compounds. (AID 1845221);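 further: series mostly up to about 54 µM; thiol-reactive compounds lower the probe fluorescence signal; nearly all actives have a fitted effect of over 65% in size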
In short: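 Reactivity toward the thiol probe MSTI (4 uM) is scored by fluorescence at Ex/Em 525/598 nm after 1 h at room temperature. Acetyl-MSTI and MSTI define the activity scale.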

[6] = test system: Nanoluciferase (engineered Oplophorus gracilirostris luciferase); assay: Primary Nanoluciferase (NLuc) qHTS assay for identification of artifact compounds. (AID 1845222);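 further: NLuc secreted into diluted conditioned medium of S16 cells; series mostly up to about 54 µM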
In short: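 Concentration-response data were obtained by luminescence after 5 min with Nano-Glo substrate at 1:100. The enzyme was diluted S16 NLuc-expressing cell medium, preincubated with compound for 15 min at RT. Curves were fitted with a 4-parameter Hill model.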

CCn1cc(C(=O)O)c(=O)c2ccc(C)nc21
Potency [1]: inactive | Potency [2]: inactive | Potency [3]: inactive

O=c1cc(-c2ccccc2)oc2cc(O)c(O)c(O)c12
Potency [2]: inactive

Cc1cccc(C)c1OCC(C)N (stereo not drawn)
Potency [1]: inactive | Potency [2]: inactive | Potency [3]: inactive

CC(=O)O[C@]1(C(C)=O)CC[C@H]2[C@@H]3C=C(Cl)C4=CC(=O)[C@@H]5C[C@@H]5[C@]4(C)[C@H]3CC[C@@]21C
Potency [1]: inactive | Potency [2]: inactive | Potency [3]: inactive | Potency [4]: inactive | Potency [5]: inactive | Potency [6]: inactive

NC(N)=Nc1nc(CSCC/C(N)=N/S(N)(=O)=O)cs1
Potency [1]: inactive | Potency [3]: inactive

CC[C@@]1(O)C[C@H](O[C@H]2C[C@H](N(C)C)[C@H](O[C@H]3C[C@H](O)[C@H](O[C@H]4CCC(=O)[C@H](C)O4)[C@H](C)O3)[C@H](C)O2)c2c(cc3c(c2O)C(=O)c2c(O)cccc2C3=O)[C@@H]1C(=O)OC
Potency [2]: inactive

CC(C)(C)c1ccc(C(O)CCCN2CCC(C(O)(c3ccccc3)c3ccccc3)CC2)cc1 (stereo not drawn)
Potency [1]: inactive | Potency [2]: inactive | Potency [3]: inactive

N[C@H](CSC(c1ccccc1)(c1ccccc1)c1ccccc1)C(=O)O
Potency [2]: inactive

C[C@]12CC[C@@H]3c4ccc(O)cc4C[C@@H](CCCCCCCCCS(=O)CCCC(F)(F)C(F)(F)F)[C@H]3[C@H]1CC[C@H]2O (stereo partly drawn)
Potency [2]: inactive | Potency [3]: inactive

CC(C)n1cnc2c(NCCCCCCNC(=O)OC(C)(C)C)nc(NCCO)nc21
Potency [2]: inactive | Potency [3]: inactive

CCCCCNC(=O)N1CCC(CN(Cc2ccc(Cl)cc2)Cc2ccc([N+](=O)[O-])s2)C1 (stereo not drawn)
Potency [2]: 2050 nM (active) | Potency [3]: inactive

O=C(NCc1ccncc1)C12C[C@H]3C[C@@H](C1)CC(c1ccc(Cl)cc1)(C3)C2
Potency [2]: inactive | Potency [3]: inactive
